# Bioassay records as filed in PubChem.
# aSyn rescue: qHTS of alpha-syn Inhibitors; Yeast expressing alpha-synuclein, growth rescue, BacTiter-Glo, 24 h; Potency, µM (titrated, usually from 46.1 µM), actives largely listed as activators; hit rate 0.14% among 370,000; AID 652106, 2013; further: nearly all actives have a fitted effect of over 65% in size
#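 Rescue of yeast growth: cells expressing toxic alpha-synuclein, induced in galactose at OD600 0.02, incubated with compound 24 h at 30 C. ATP luminescence quantified growth; inhibitors of toxicity appear as activators.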
# FUS suppressor: qHTS for Suppressors of FUS Proteinopathy: Primary screen using FUS-linked yeast assay; S. cerevisiae FUS-expressing, growth rescue, OD600, 24 h; Potency, µM (doses to about 76.6 µM), usual class: activators; hit rate 0.24% among 390,000; AID 1347120, 2019; further: nearly all actives have a fitted effect of over 55% in size
#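 Yeast FUS proteinopathy model; galactose-induced FUS (2%), starting OD 0.005. Cpds in dilution series, 24hr, 30C, 99% humidity. Abs 600 nm growth. Pos ctrl CP55940 (top 92uM final); neg ctrl DMSO.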
# TDP-43 yeast inh: qHTS of TDP-43 Inhibitors | TDP-43 expressing yeast growth rescue, BacTiter-Glo, 24 h | Potency, µM (titrated, usually from 46.1 µM), actives largely listed as activators | hit rate 1.8% among 410,000 | AID 652104, 2013; further: nearly all actives have a fitted effect of over 50% in size
#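 Luminescence from BacTiter-Glo reports growth of TDP-43-expressing yeast after 24 hr at 30 deg C with compound. Cells were raffinose-pregrown to mid-log, then seeded in galactose medium at OD600=0.02.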
# Abeta yeast res: qHTS for compounds that reverse cellular toxicity of Amyloid beta (A-beta) peptide in yeast: Primary Screen; yeast expressing A-beta42, growth rescue, OD600, 48 h; response scale: 0% DMSO, 100% iron-clioquinol control; hit rate 0.063% among 410,000; Potency, µM (series often up to 46.1 µM), usual class: activators; further: nearly all actives have a fitted effect of over 55% in size
#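 Yeast growth medium received pinned compounds, then yeast cells expressing toxic A-beta were added; plates incubated at 30 C for 48 hr. Growth read as absorbance at 600 nm, normalized to DMSO and equimolar FeCl3 plus clioquinol controls.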
# Hits are given with their value; - = inactive; ? = inconclusive; . = no result given; [ ] = another dose, or the depositor's remark. Sampled rows, rich in hits. Any-hit rate of the full collection: about 2.1%. The call rests on the fitted dose curve; in most records, active means well fitted curve in the direction sought with a large enough effect; inconclusive means small, poorly fitted or top-dose-only effect, or another doubt; inactive means no such curve, though single readings can be large; an effect the other way counts as inactive or inconclusive.
SMILES,aSyn rescue,FUS suppressor,TDP-43 yeast inh,Abeta yeast res
O=C(O)c1cc2ccccc2[nH]1,-,-,-,-
COc1ccccc1-c1nnc(SCC(=O)c2ccc(F)cc2)n1-c1ccccc1,-,-,?,-
c1ccc(CCCc2nc(-c3cccnc3)no2)cc1,-,-,8.91µM,-
CSCCC(c1nc2ccccc2[nH]1)n1c(=O)c(-c2cc3ccccc3[nH]2)nc2ccccc21 (stereo not drawn),-,-,17.8µM,?
CC1CCc2nn(CC(=O)NCCC3=CCCCC3)cc2C1 (stereo not drawn),-,-,18µM,?
CC(=O)c1cccc(NC(=O)C2CCCN2S(=O)(=O)c2ccccc2C(F)(F)F)c1 (stereo not drawn),-,-,-,-
COc1ccc(-c2csc(C(NC(C)=O)c3ccc(F)c(F)c3)n2)cn1 (stereo not drawn),-,-,35µM,-
Cc1cccc(C2NC(=O)c3ccccc3O2)c1 (stereo not drawn),-,-,14.1µM,-
COC(=O)c1ccc(NC(=O)C(C)N2Cc3ccccc3C2=O)cc1 (stereo not drawn),.,-,-,-
Cc1ccc(C(=O)Nc2nccc(-c3cccs3)n2)cc1,-,-,12.6µM,-
COCc1cc(OC)nc(-c2csc(C)n2)n1,-,-,-,15.8µM
Cc1ccc2nc(NC(=O)CCn3c(=O)sc4ccccc43)sc2c1,-,-,20µM,-
CCN(Cc1nc2ccccc2c(=O)[nH]1)C(=O)c1cccc(OCc2c(C)noc2C)c1,-,-,-,-
CN(CC(=O)Nc1cccc(Cl)c1)S(=O)(=O)c1ccc2[nH]c3c(c2c1)CCCC3,.,-,-,-
C=CCn1c(O)c(N=NC(=S)Nc2cccc(OC)c2)c2ccccc21,22.4µM,-,15.8µM,?
CCOC(=O)N1CCN(C(=O)C[C@@H]2C[C@@]3(C(=O)OCC)CCC=C3N(Cc3cccc4ccccc34)C2=O)CC1,-,-,15.8µM,-
COc1ccc(C(=O)NNC(=S)NC(=O)c2ccc(OC)cc2)cc1,-,-,-,?
Cc1ccc(Sc2ccc(NC(=O)CCl)cc2)c(C)c1,-,-,11.2µM,?
Cc1ccc2c(c1)C(=O)N1[C@H]3c4cc(Cl)ccc4OC[C@@H]3[C@H](c3ccccc3)[C@]1(C)C(=O)N2,-,-,-,-
CCCCCC(=O)NNC(=S)NC(=O)c1ccc([N+](=O)[O-])cc1,22.4µM,-,-[9.22 µM],?
Cn1cnc2c1c(=O)n(Cc1ccc(Cl)cc1Cl)c(=O)n2C,-,-,22µM,-
S=C(NCCCc1cnc[nH]1)NCCCN(CCc1ccccc1)c1ccc(Br)cn1,-,.,.,.
Cc1cc(S(=O)(=O)Nc2ccc3ccccc3c2)c(C)s1,18µM,-,?,-
O=C(NCCc1c[nH]c2ccccc12)OCc1cn(-c2cccc(Cl)c2)nn1,.,-,.,.
CCCCOc1c(Cl)cc(C(=O)N(Cc2ccc(C)o2)C2CCS(=O)(=O)C2)cc1Cl (stereo not drawn),.,?,?,-
SMILES,aSyn rescue,FUS suppressor,TDP-43 yeast inh,Abeta yeast res
COc1ccc(NC(=O)c2cc3ccccc3o2)cc1,-,-,-,-
COc1ccc(NC(=O)C(C2CC2)n2c(=O)c(-c3cc4ccccc4[nH]3)nc3ccccc32)cc1 (stereo not drawn),14.1µM,?,-,-
c1ccc(-c2cc3nc(NCc4ccc5c(c4)OCO5)ccn3n2)cc1,-,?,14.1µM,?
COc1cc(C(=O)Nc2ccc(-c3nc4cc(C)c(C)cc4o3)cc2)cc(OC)c1OC,.,-,?,-
CCCCN1C(=O)c2[nH]nc(-c3ccccc3O)c2C1c1ccc(OCc2ccccc2)cc1 (stereo not drawn),.,-,-,-
COc1ccc(OC)c(-c2csc(NC(=O)Cc3ccccc3)n2)c1,-,-,?,-
O=C(NCCc1ccccc1)c1ccc(CS(=O)(=O)c2ccc(Cl)cc2)o1,-,-,-,-
CCc1ccc(OCC(=O)N(Cc2ccc(C(C)C)cc2)C2CCS(=O)(=O)C2)cc1 (stereo not drawn),.,?,?,-
COCCOC(=O)N1CCN(/[N+]([O-])=N/Oc2ccc([N+](=O)[O-])cc2[N+](=O)[O-])CC1,-,.,.,.
Cc1ccccc1CNC(=O)c1cnc2sc(N3CCOCC3)nn2c1=O,.,-,-,-
COc1ccc(S(=O)(=O)N2CCN(Cc3nc4ccc(C)cc4o3)CC2)cc1,.,-,18µM,-
CCc1cccc(NC(=O)c2cc3c(=O)[nH]c4ccccc4c3n2C)c1,.,-,-,-
O=C(COc1ccccc1Cl)Nc1cccc(S(=O)(=O)N2CCCC2)c1,-,-,17.8µM,-
O=C(O)c1ccc(N/N=C/c2cn(Cc3ccc(F)cc3)c3ccccc23)cc1,-,-,?,-
Cc1ccccc1OCC(=O)Nc1ccccc1NC(=O)c1ccco1,-,-,-,-
O=C(O)Cc1ccc(Oc2ncc(C(F)(F)F)cc2Cl)cc1,-,-,12.6µM,-
CCOC(=O)C1=CCN(S(=O)(=O)c2ccccc2F)C1c1ccc(Cl)cc1 (stereo not drawn),-,-,15.8µM,-
CCOCC(=O)Nc1nc2ccc(OCC)cc2s1,-,-,-,-
C=Cc1ccc(CSc2nc(-c3ccc(C)cc3)nc3c2Cc2c(CO)cnc(C)c2O3)cc1,.,-,-,-
Cn1c(C(=O)O)cc2cc(Oc3ccccc3)ccc21,-,-,22µM,-
COc1ccc(/C=C\c2onc(C)c2S(=O)(=O)N2CCC(C(=O)Nc3cccc(Cl)c3)CC2)cc1,.,-,-,-
Cc1ccc(N(Cc2cccs2)C(=O)c2ccccc2Cl)cc1,.,-,-,-
Cc1ccccc1CC1C(=O)Nc2ccc(Br)cc21 (stereo not drawn),.,-,13µM,?
COC(=O)C[C@@H]1CC[C@H]2[C@@H](COc3ccc(NC(=O)Nc4ccc(C)cc4)cc3C(=O)N2C)O1,.,-,.,.
Cc1ccc2nc(NC(=O)CCn3cccc3)sc2c1,-,-,-,-
SMILES,aSyn rescue,FUS suppressor,TDP-43 yeast inh,Abeta yeast res
CC(C)CCN1C(=O)c2ccc(C(=O)OCC(=O)N(CC(C)C)C3CCS(=O)(=O)C3)cc2C1=O (stereo not drawn),-,31.6µM,-,-
Nc1ccc(N2CCN(c3ccccc3)CC2)c(F)c1,-,-,22µM,-
COc1ccc(-c2noc(=O)n2Cc2ccccc2F)cc1,-,-,13µM,-
CC1Oc2ccccc2C(=O)N(CC(=O)c2ccc3c(c2)OCCO3)C1=O (stereo not drawn),-,-,18µM,-
Cc1ccc(S(=O)(=O)NCc2ccc3c(c2)OCO3)cc1C,-,-,18µM,-
CCCCOc1ccc(S(=O)(=O)Nc2ccc(-c3ccc(N4CCCCC4)nn3)cc2)cc1,.,-,-,-
COc1ccc2nc(N3CCC(O)CC3)c(C#N)cc2c1,-,-,-,-
C=CCn1c(SCc2c(F)cccc2Cl)nnc1-c1ccco1,-,-,13µM,-
O=C1c2ccsc2SCCN1Cc1ccc(Cl)cc1,-,-,22.4µM,-
CCN(CC)S(=O)(=O)c1ccc2c(c1)N(CC(=O)Nc1c(C)cc(C)cc1C)C(=O)C1CCCN21 (stereo not drawn),.,-,-,-
CC(Sc1oc(-c2cccs2)nc1S(=O)(=O)c1ccccc1)c1ccccc1 (stereo not drawn),.,-,-,-
COc1cccc(-c2nn(-c3ccc(C)cc3)cc2C(=O)N(C)CC(=O)Nc2cccc(F)c2)c1,-,.,22.4µM,-
